Results as given in PubChem BioAssay AID651658 (Broad Institute, 2012).
“And” between values parts separate entries of the source, which are not always exact repeats. Equal entries are not always repeated. The campaign covered roughly 340,000 compounds. About 5,100 (1.5%) were called active.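 Rule for the calls: active = mean Tm shift, scaled 0 neutral to 100 positive control, at about 1.3% or above, every replicate too (limit read from the data); inconclusive = no clear call, values can overlap the other calls; inactive = the rest.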 The sample as a whole holds a higher share of actives than the screen did.

What follows are compounds tested against Fibroblast growth factor 22 (Homo sapiens) (UniProt Q9HCT0) (assay: FGF22 ligand-induced thermal stabilization – biophysical, thermal shift, single point, FGF22 synaptogenesis inhibitor project, primary screen (AID 651658)). Settings: recombinant FGF22 thermal shift, SYPRO orange fluorescence; at 9.99 µM; active compounds read high; percent of sucrose octasulfate shift, DMSO zero.
Fibroblast growth factor 22 (Homo sapiens), sequence (Q9HCT0 whole entry, looked up): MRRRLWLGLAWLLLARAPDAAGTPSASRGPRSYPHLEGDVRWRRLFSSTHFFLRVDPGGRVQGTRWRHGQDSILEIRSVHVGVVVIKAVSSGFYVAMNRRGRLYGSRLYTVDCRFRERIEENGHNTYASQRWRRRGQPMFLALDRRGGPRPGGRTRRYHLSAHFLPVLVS
In the case of `COCC(=O)N1CCCCN2[C@H](CO)[C@H](c3ccc(C#Cc4ccc(OC)cc4)cc3)[C@H]2C1`, the activity (Tm shift, normalised) is reported as 0.2% (inactive). In the case of `O=C(C[C@H]1C[C@H]2c3cc(NC(=O)CC4CC4)ccc3O[C@H]2[C@H](CO)O1)NCc1ccccn1`, the activity (Tm shift, normalised) is reported as 0.96% (inactive). `CN1C(=O)c2cccc3c(N)ccc(c23)C1=O` was tested, and the activity (Tm shift, normalised) was 28.3% (active). `CO[C@@H]1CN(C)C(=O)c2ccc(NC(=O)Nc3cc(Cl)cc(Cl)c3)cc2OC[C@H](C)NC[C@H]1C` was tested, and the activity (Tm shift, normalised) was -0.905% (inactive). In the case of `O=C(CC(c1ccccc1)c1ccccc1)NCC(O)c1ccc([N+](=O)[O-])cc1` (stereo not given), the activity (Tm shift, normalised) is reported as -0.099% (inactive). For `Cc1ccc(S(=O)(=O)Nc2ccc3c(c2)C(=O)N([C@H](C)CO)C[C@@H](C)[C@H](CN(C)S(=O)(=O)c2ccc(C)cc2)OCCCC[C@@H](C)O3)cc1`, the activity (Tm shift, normalised) was 31.1% (active). `N#CCSc1nc(-c2ccccc2)nc2ccc(F)cc12` was tested, and the activity (Tm shift, normalised) was -0.193% (inactive). `CC(C)(C)N1C(=O)c2c(C(=O)OCc3ccccc3)[nH]c(-c3ccccc3)c2C1=O` was tested, and the activity (Tm shift, normalised) was 2.17% (active). For `O=C1CN(C(=O)COC(=O)/C=C/c2ccc(F)cc2)c2ccccc2N1`, the activity (Tm shift, normalised) was 0.119% (inactive). For `CS(=O)(=O)Nc1cccc(C2=NN(S(=O)(=O)c3ccccc3)C(c3cccs3)C2)c1` (stereo not given), the activity (Tm shift, normalised) was 0.242% (inactive). `O=C(CNC1CCCCC1)NCC1(c2ccccc2)CCCC1` was tested, and the activity (Tm shift, normalised) was 43% (active). In the case of `CN(C)CC(=O)N1CCCCN2[C@@H](CO)[C@H](c3ccc(-c4cccnc4)cc3)[C@@H]2C1`, the activity (Tm shift, normalised) is reported as 0.193% (inactive). With `COCC(=O)Nc1ccc2c(c1)OC[C@H](C)N(C(=O)COC)C[C@@H](C)[C@H](OC)CN(C)C2=O` the activity (Tm shift, normalised) was 0.165% (inactive). In the case of `CC(C)NC(=O)N1[C@H](CO)[C@@H]2c3ccccc3N(C(=O)Nc3cccc(Cl)c3)C[C@@H]21`, the activity (Tm shift, normalised) is reported as 0.043% (inactive). With `COc1cccc(/C=C2/SC(=S)N(CC(=O)NC3C=CS(=O)(=O)C3)C2=O)c1` (stereo not given) the activity (Tm shift, normalised) was -0.111% (inactive). For `CN1C(=O)c2cc(NC(=O)c3cnccn3)ccc2OC[C@H]2O[C@@H](CC(=O)NCC3CCCCC3)CC[C@@H]21`, the activity (Tm shift, normalised) was -0.186% (inactive). In the case of `O=C1/C(=C/c2ccc3c(c2)OCO3)CCC/C1=C\c1ccc2c(c1)OCO2`, the activity (Tm shift, normalised) is reported as 26.1% (active). With `CSc1ccccc1NC(=O)CN(C)CC(=O)Nc1cccc(Br)c1` the activity (Tm shift, normalised) was -0.022% (inactive). `Cc1cc(C)cc(NC(=O)C2CCCN(S(=O)(=O)c3ccc4[nH]c(=O)ccc4c3)C2)c1` (stereo not given) was tested, and the activity (Tm shift, normalised) was -0.297% (inactive). With `C[C@@H]1CN([C@H](C)CO)C(=O)c2cccc(NC(=O)c3nc4ccccc4s3)c2O[C@@H]1CN(C)C` the activity (Tm shift, normalised) was 0.121% (inactive). `COCCn1c(Cc2cccn2C)nnc1SCC(=O)Nc1nccs1` was tested, and the activity (Tm shift, normalised) was 0.285% (inactive). For `CN(C)C(=O)C[C@H]1C[C@@H]2c3cc(NC(=O)CC4CC4)ccc3O[C@@H]2[C@@H](CO)O1`, the activity (Tm shift, normalised) was -0.027% (inactive). For `COc1ccccc1-c1cnc2c(c1)C(=O)N([C@@H](C)CO)C[C@H](C)[C@H](CN(C)C(=O)c1ccncc1)O2`, the activity (Tm shift, normalised) was 0.396% (inactive). In the case of `COc1ccc2c3c([nH]c2c1)[C@H](CO)N(C(=O)C1CCOCC1)CC31CN(S(C)(=O)=O)C1`, the activity (Tm shift, normalised) is reported as -0.085% (inactive). `O=C(NCC[C@@H]1CC[C@H](NC(=O)C2CC2)[C@@H](CO)O1)c1cc(Cl)cc(Cl)c1` was tested, and the activity (Tm shift, normalised) was -0.053% (inactive). In the case of `Cc1ccccc1NC(=O)NC1(C(=O)N2CCCC2)CCCCC1`, the activity (Tm shift, normalised) is reported as 43.5% (active). `CC(C)NC(=O)N1C[C@@H]2[C@H](c3ccccc31)[C@H](CO)N2C(=O)c1ccccn1` was tested, and the activity (Tm shift, normalised) was 16.8% (active). In the case of `CC(C)NC(=O)Nc1ccc2c(c1)C(=O)N([C@@H](C)CO)C[C@H](C)[C@@H](CN(C)Cc1ccc(C(=O)O)cc1)OCCCC[C@H](C)O2`, the activity (Tm shift, normalised) is reported as 0.548% (inactive). `CCNC(=O)c1cc2c(c(-c3cccc(C4=CCCC4)c3)n1)[C@H](CCO)N([S@@](=O)C(C)(C)C)C2` was tested, and the activity (Tm shift, normalised) was 0.297% (inactive). For `CN(C)CCNC(=O)Cc1ccc([N+](=O)[O-])cc1`, the activity (Tm shift, normalised) was 0.505% (inactive). `Cc1nnc(SC(C(=O)c2ccccc2)c2ccccc2)[nH]c1=O` (stereo not given) was tested, and the activity (Tm shift, normalised) was 0.339% (inactive). With `COc1ccc(OCc2n[nH]c(=S)n2N)cc1` the activity (Tm shift, normalised) was 0.243% (inactive). For `O=C(C1CCCCC1)N1CC2(C1)[C@H](c1ccccc1)[C@@H](CO)N2Cc1cncnc1`, the activity (Tm shift, normalised) was -0.162% (inactive). `CCCC#Cc1ccc([C@H]2[C@H]3CN(C(=O)Nc4cccc(F)c4)CC(=O)N3[C@H]2CO)cc1` was tested, and the activity (Tm shift, normalised) was 0.366% (inactive). `COC(=O)c1ccc(NC(=S)NN2CCOCC2)cc1` was tested, and the activity (Tm shift, normalised) was 43.4% (active). With `O=C(Nc1cc(F)ccc1F)N1C[C@H]2[C@@H](c3ccccc31)[C@@H](CO)N2C(=O)c1ccccc1` the activity (Tm shift, normalised) was 0.029% (inactive). For `CCCCN1CC(N2CCN(Cc3cccc(C)c3)CC2)CS1(=O)=O` (stereo not given), the activity (Tm shift, normalised) was 1.92% (active). `Cc1ccc2[nH]cc(CCNC(=O)c3ccc([N+](=O)[O-])cc3)c2c1` was tested, and the activity (Tm shift, normalised) was 43.1% (active). For `CN(C)C(=O)C[C@H]1CC[C@H](NC(=O)NC2CCCC2)[C@@H](CO)O1`, the activity (Tm shift, normalised) was -0.127% (inactive). In the case of `O=C(N[C@H]1CC[C@H](CC(=O)N2CCCCC2)O[C@@H]1CO)c1cccc(F)c1`, the activity (Tm shift, normalised) is reported as -0.194% (inactive) and -0.138% (inactive). For `COc1ccccc1NC(=O)CN(c1ccccc1OC)S(=O)(=O)c1ccccc1`, the activity (Tm shift, normalised) was -0.013% (inactive). For `COc1cc(NC(=O)c2cccs2)ccc1NC(=O)c1ccccc1Cl`, the activity (Tm shift, normalised) was 1.14% (inactive). In the case of `Cc1noc(C)c1NC(=O)Nc1ccc2c(c1)C(=O)N([C@H](C)CO)C[C@@H](C)[C@@H](CN(C)S(=O)(=O)c1ccc(Cl)cc1)OCCCC[C@H](C)O2`, the activity (Tm shift, normalised) is reported as -0.533% (inactive). For `O=C(C[C@@H]1CC[C@@H]2[C@H](COC[C@H](O)CN2S(=O)(=O)c2ccc(Oc3ccccc3)cc2)O1)NCCN1CCCCC1`, the activity (Tm shift, normalised) was 0.107% (inactive). `CN1C(=O)c2cc(NC(=O)c3ccccc3)ccc2OC[C@H]2O[C@@H](CC(=O)O)CC[C@@H]21` was tested, and the activity (Tm shift, normalised) was -0.04% (inactive). For `C[C@H](CO)N1C[C@H](C)[C@H](CN(C)C(=O)Nc2ccc(F)cc2)OCCCC[C@H](C)Oc2ccc(NC(=O)CCC(F)(F)F)cc2C1=O`, the activity (Tm shift, normalised) was -0.451% (inactive). `COC(=O)C[C@@H]1CC[C@@H]2[C@H](COc3ccc(NC(=O)c4cccc(F)c4)cc3C(=O)N2C)O1` was tested, and the activity (Tm shift, normalised) was -0.235% (inactive). `CCOc1c(OC)cccc1C(=O)NCC1(c2ccccc2)CCCC1` was tested, and the activity (Tm shift, normalised) was -0.318% (inactive). In the case of `COc1cccc(-c2ccc3c(c2)O[C@H](CN(C)Cc2ccncc2)[C@H](C)CN([C@H](C)CO)S3(=O)=O)c1`, the activity (Tm shift, normalised) is reported as -0.104% (inactive). In the case of `COc1cccc(NC(=O)C[C@H]2CC[C@@H]3[C@@H](COc4ccc(NC(=O)C5CCOCC5)cc4C(=O)N3C)O2)c1`, the activity (Tm shift, normalised) is reported as 0.326% (inactive). In the case of `COc1ccccc1/C=C/CN1CCC(CO)(Cc2ccccc2)CC1`, the activity (Tm shift, normalised) is reported as 43.2% (active). With `CN(c1ccccc1)S(=O)(=O)c1cc(C(=O)OCC(=O)N2CCN(C(=O)c3ccco3)CC2)ccc1Cl` the activity (Tm shift, normalised) was 43.1% (active). With `O=C(Nn1cnnc1)c1ccc([N+](=O)[O-])cc1` the activity (Tm shift, normalised) was 42.7% (inactive). `Cc1nonc1C1CCCN1Cc1nc(-c2ccc(F)cc2F)oc1C` (stereo not given) was tested, and the activity (Tm shift, normalised) was 43.2% (active). For `CN1c2ccc(-c3ccc(F)cc3)cc2[C@@H]2[C@@H](CCN2C(=O)c2cccnc2)[C@H]1CO`, the activity (Tm shift, normalised) was -0.025% (inactive). With `C[C@@H]1CCCCO[C@@H](CN(C)C(=O)C2CCCCC2)[C@H](C)CN([C@H](C)CO)C(=O)c2cc(NC(=O)c3ccccc3)ccc2O1` the activity (Tm shift, normalised) was -0.449% (inactive). `O=C(C[C@@H]1C[C@H]2c3cc(NC(=O)NC4CCCC4)ccc3O[C@H]2[C@@H](CO)O1)NC1CCCCC1` was tested, and the activity (Tm shift, normalised) was -0.272% (inactive). `Cc1ccccc1S(=O)(=O)N[C@H]1CC[C@@H](CCn2cc(Cc3ccccc3)nn2)O[C@H]1CO` was tested, and the activity (Tm shift, normalised) was -0.039% (inactive). With `C[C@@H]1CN([C@@H](C)CO)S(=O)(=O)c2ccc(C#CC3(O)CCCC3)cc2O[C@H]1CN(C)C(=O)c1ccncc1` the activity (Tm shift, normalised) was -0.043% (inactive). For `Cc1ccc(S(=O)(=O)N(C)C[C@@H]2Oc3c(NC(=O)C4CC4)cccc3C(=O)N([C@H](C)CO)C[C@@H]2C)cc1`, the activity (Tm shift, normalised) was 0.051% (inactive). `CC(C)=C1C2CCC1C1C(=O)N(NC(=O)c3ccco3)C(=O)C21` (stereo not given) was tested, and the activity (Tm shift, normalised) was -0.011% (inactive). `COC(=O)N/N=C/c1ccc(-c2ccc(Cl)c(Cl)c2)o1` was tested, and the activity (Tm shift, normalised) was -0.262% (inactive). `COc1cccc(S(=O)(=O)N[C@@H]2C=C[C@H](CC(=O)NC3CCC3)O[C@H]2CO)c1` was tested, and the activity (Tm shift, normalised) was 0.557% (inactive). In the case of `O=[N+]([O-])c1ccc(N2CCOCC2)cc1`, the activity (Tm shift, normalised) is reported as -0.032% (inactive). For `COc1ccccc1C#Cc1cnc2c(c1)C(=O)N([C@H](C)CO)C[C@H](C)[C@H](CN(C)S(=O)(=O)c1cn(C)cn1)O2`, the activity (Tm shift, normalised) was 0.666% (inactive). `COC(=O)C1=CN(c2ccc(F)c(F)c2)C=C(C(=O)OC)C1c1ccc([N+](=O)[O-])cc1` was tested, and the activity (Tm shift, normalised) was 0.128% (inactive). For `O=C(NCCNc1ccc([N+](=O)[O-])cc1)c1cccc2c(Br)cccc12`, the activity (Tm shift, normalised) was 0% (inactive). For `O=C(Nc1nnc(-c2ccccc2F)s1)c1ccccc1F`, the activity (Tm shift, normalised) was 2.31% (active). In the case of `O=S(=O)(c1ccccc1)c1nc(-c2ccccc2F)oc1NCc1cccnc1`, the activity (Tm shift, normalised) is reported as 44.2% (active). With `COc1cccc(-c2ccc(CC[C@H]3O[C@H]4CC[C@@H](CO)O[C@H]4C[C@@H]3NS(C)(=O)=O)cc2)c1` the activity (Tm shift, normalised) was -0.835% (inactive). For `C[C@@H]1CN([C@@H](C)CO)C(=O)c2cc(NC(=O)Cc3ccccc3)ccc2O[C@H]1CN(C)CC1CC1`, the activity (Tm shift, normalised) was 0.206% (inactive). `O=C(CSCc1ccc([N+](=O)[O-])cc1)Nc1cccc(C(=O)Nc2ccccc2C(=O)O)c1` was tested, and the activity (Tm shift, normalised) was -0.059% (inactive). For `COc1ccc(Cc2nnc(N/N=C/c3ccccc3O)[nH]c2=O)cc1OC`, the activity (Tm shift, normalised) was 0.017% (inactive). With `Cc1cc(C)cc(NC(=O)CSc2ccccc2)c1` the activity (Tm shift, normalised) was 43.4% (active). With `CC(C)NC(=O)N[C@H]1CC[C@H](CC(=O)N2CCCCC2)O[C@@H]1CO` the activity (Tm shift, normalised) was 0.022% (inactive). For `CC(C)NC(=O)Nc1ccc2c(c1)C(=O)N(C)[C@H]1CC[C@H](CC(=O)NCc3ccc(F)cc3)O[C@H]1CO2`, the activity (Tm shift, normalised) was 0.053% (inactive). `O=C(CSCc1ccccc1)Nc1ccccc1` was tested, and the activity (Tm shift, normalised) was -0.128% (inactive). In the case of `O=C(NN1C(=O)C2C3C=CC(O3)C2C1=O)c1ccccc1` (stereo not given), the activity (Tm shift, normalised) is reported as 1.65% (active). For `C/C=C/c1ccc2c(c1)O[C@H](CN(C)C(=O)Cc1ccncc1)[C@@H](C)CN([C@@H](C)CO)S2(=O)=O`, the activity (Tm shift, normalised) was -0.034% (inactive). In the case of `C[C@H](CO)N1C[C@H](C)[C@@H](CN(C)C(=O)c2cnccn2)Oc2ncc(-c3ccccc3F)cc2C1=O`, the activity (Tm shift, normalised) is reported as -0.163% (inactive).
